Inconclusive results are not listed. A number with no mark means an inactive call. Active and inactive are the calls of the source. Calls follow the shape of the dose curve; as a rule, active = well fitted inhibition curve with a large enough effect; inconclusive = small, poorly fitted or top-dose-only effect; inactive = flat fitted curve, though single readings scatter. *1 amine or outer side, *2 acyl side, *3 side chain or, on linkers, in order; H or OH if unused. Where a SMILES comes first, the peptide text is derived from it. Bridges are numbered along the chain shown (N, C = ends). [ ]: non-standard residue; d: D form. The star is where a group is joined. pTerphenylCO(4''-OnC5H11) = CCCCCOc1ccc(-c2ccc(-c3ccc(C(=O)*)cc3)cc2)cc1; Orn(4R-OH,5R-OH) = O=C([C@H](C[C@@H](O)[C@@H](O)N[*:3])N[*:1])[*:2]; hTyr(3S-OH,4S-OH) = N[C@H](C(=O)O)[C@H](O)[C@@H](O)c1ccc(O)cc1; Pro(3S-OH,4S-Me) = C[C@H]1CN[C@H](C(=O)O)[C@H]1O; Hyp = O=C(O)[C@@H]1C[C@@H](O)CN1
Columns and labels:
Test in all cases: Cytotoxic Profiling of Annotated Libraries Using Quantitative High-Throughput Screening (AID 1296008); also: nearly all actives have a fitted effect of over 60% in size
Conditions in all cases: Five cell lines viability, CellTiter-Glo ATP luminescence, 48-72 h; max response: active compounds read low
CRL-7250 = normal cell line; tested on: CRL-7250
Method in brief: (§1)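 Cells exposed to compounds for 48 or 72 hr at 37 degrees Celsius. Viability read as ATP-coupled luminescence with CellTiter-Glo after 10 min at room temperature.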

HaCat = tested on: HaCat
Method in brief: as §1

KB-3-1 = tested on: KB-3-1
Method in brief: as §1

NIH3T3 = tested on: NIH3T3
Method in brief: as §1
% is scaled to controls: 0 for no effect and ±100 for the full control effect; potency is read from the fitted curve at half-maximal effect.

SMILES	outcome (CRL-7250)	max response (HaCat)	max response (KB-3-1)	max response (NIH3T3)	max response (CRL-7250)	outcome (NIH3T3)	outcome (KB-3-1)	Potency (CRL-7250)
Cc1c(C(=O)NCc2cccnc2)nn(-c2ccc(Cl)cc2Cl)c1-c1ccc(Cl)cc1	inactive	-13.1%	-24%	-4.76%				
CCC(C)/C=C(C)/C=C/C1=CC2=CC(=O)C3(C)OC(C)(O)C(C(=O)OC)C3C2=CO1 (stereo unspecified)		4.73%	0.0483%	-9.14%	2.86%			
COc1ccccc1N1CCN(CC(C(=O)NC(C)(C)C)c2ccccc2)CC1 (stereo unspecified)	inactive	-3.82%	7.33%			inactive		
CCC(C)C(=O)O[C@H]1[C@@H](OC(=O)c2ccoc2)C[C@](C)(O)[C@]23OC(C)(C)[C@H](C[C@H](OC(=O)c4ccoc4)[C@]12COC(C)=O)[C@H]3OC(C)=O (stereo partly specified)		-1.74%	3.34%		-11%	inactive		
C/C(=C\CCC(C)C1=CCC2(C)OC3=C(CC12)C(=O)C(O)CC3)CO (stereo unspecified)		-38%	-18.5%	-0.114%	-17.6%			
O=C(N[C@H]1CCN(C(=O)c2cc(C(F)(F)F)cc(C(F)(F)F)c2)[C@H](Cc2ccc(Cl)cc2)C1)c1ccnc2ccccc12		-2.45%	-7.03%		0.275%	inactive		
C[C@@H]1O[C@@H](O[C@H]2CC[C@@]3(C)C(CC[C@]4(C)C3CC=C3[C@@H]5CC(C)(C)CC[C@]5(C(=O)O[C@@H]5O[C@H](CO)[C@@H](O)[C@H](O)[C@H]5O)CC[C@]34C)[C@]2(C)CO)[C@H](O)[C@H](O[C@@H]2O[C@H](CO)[C@@H](O)[C@H](O)[C@H]2O)[C@H]1O (stereo partly specified)		-8.27%		-2.37%	1.26%		inactive	
COc1c2c(c(C)c3c1C(=O)OC3)O[C@@]1(C)C[C@@H](OC(C)=O)[C@]34O[C@](OC)(CC[C@]3(C)[C@H]1C2)OC4(C)C		-9.22%	1.98%	4.28%	-3.21%			
C=CCCN1CCC2(CC1)CN(C(=O)c1c(F)cccc1F)c1ccc(Cl)cc12	inactive	-0.627%				inactive	inactive	
O=C1Nc2ccccc2-c2nc3ccccc3c(=O)n2-c2c(O)cccc21		-26.5%	0.451%	1.73%	3.48%			
CC(C)(C)OC(=O)c1ncn2c1C(C)(C)Nc1ccccc1-2	inactive	2.2%	0.574%	0.0612%				
O=C(CSc1nc2ccccc2c(=O)n1-c1ccccc1)Nc1ccc2c(c1)CCC2		-10.2%		-0.829%	1.59%		inactive	
COc1ccc(C2(N(C)C(=O)c3ccc(NC(=O)c4ccco4)cc3)CCOCC2)cc1		-27.5%	-3.65%	-15.7%	-25.1%			
Cc1cc(OCCCS(C)(=O)=O)cc(C)c1-c1cccc(COc2ccc3c(c2)OCC3CC(=O)O)c1 (stereo unspecified)		0.974%	-3.22%		-4.99%	inactive		
Cc1ccc(C(C)C)c(O[C@@H]2O[C@H](CO)[C@@H](O)[C@H](O)[C@H]2O)c1		-17.5%	-7.27%	2.1%				16.1 µM (active)
C[C@@H](NC(=O)[C@H](O)c1cc(F)cc(F)c1)C(=O)N[C@@H]1C(=O)N(C)c2ccccc2-c2ccccc21		-11.4%	5.92%	-0.195%	0.116%			
C=CC(C)(O)CC/C=C(/C)COC(=O)C(C)C1CCC(C)(C=C)O1 (stereo unspecified)		3.72%	8.61%	0.167%	-27%			
COc1cc(N(C)CCN(C)C)c(N)cc1Nc1nccc(-c2cn(C)c3ccccc23)n1		-1.2%	-6.79%		-5.14%	inactive		
CCCCCOc1ccc(-c2ccc(-c3ccc(C(=O)N[C@H]4C[C@@H](O)[C@@H](O)NC(=O)[C@@H]5[C@@H](O)[C@@H](C)CN5C(=O)[C@H]([C@@H](C)O)NC(=O)[C@H]([C@H](O)[C@@H](O)c5ccc(O)cc5)NC(=O)[C@@H]5C[C@@H](O)CN5C(=O)[C@H]([C@@H](C)O)NC4=O)cc3)cc2)cc1 ({pTerphenylCO(4''-OnC5H11)}-[Orn(4R-OH,5R-OH)]T[Hyp][hTyr(3S-OH,4S-OH)]T[Pro(3S-OH,4S-Me)]; lactam 1-C)		3.64%		-1.62%	4.73%		inactive	
